# Screening results as filed in PubChem BioAssay.
# DT40 TDP1 no CPT: qHTS for Inhibitors of human tyrosyl-DNA phosphodiesterase 1 (TDP1): qHTS in cells in absence of CPT | DT40 Tdp1-/- hTDP1 cells, no CPT, ATP luminescence, 48 h | Potency, µM (top dose mostly 46.2 µM), most hits filed as inhibitors | hit rate 15% among 420,000 | AID 686978, 2013; further: nearly all actives have a fitted effect of over 55% in size
#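 A cellular qHTS used chicken DT40 cells lacking endogenous Tdp1 but carrying stably transfected human TDP1. Compounds were applied without camptothecin, and cell growth kinetics were judged by ATP-dependent luminescence after ≥48 hr.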
# VP16 counter: inhibits Gal4-VP16 luciferase reporter, ROR gamma counter-screen. hit rate 3.5% among 310,000. Drosophila S2 Gal4-VP16 UAS-luciferase, luminescence, 20 h. Potency, µM (top dose mostly 53.6 µM), hits mostly inhibitors;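 further: Gal4-VP16 expression switched on by copper sulfate through the metallothionein promoter; nearly all actives have a fitted effect of over 50% in size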
# ALOX12 inh: ALOX12 (human) lipoxygenase inhibition; P18054; purified 12hLO, xylenol orange hydroperoxide absorbance; Potency, µM (highest dose often 108 µM), hits mostly inhibitors; hit rate 1.1% among 580,000
# Target sequence (P18054 whole entry, looked up): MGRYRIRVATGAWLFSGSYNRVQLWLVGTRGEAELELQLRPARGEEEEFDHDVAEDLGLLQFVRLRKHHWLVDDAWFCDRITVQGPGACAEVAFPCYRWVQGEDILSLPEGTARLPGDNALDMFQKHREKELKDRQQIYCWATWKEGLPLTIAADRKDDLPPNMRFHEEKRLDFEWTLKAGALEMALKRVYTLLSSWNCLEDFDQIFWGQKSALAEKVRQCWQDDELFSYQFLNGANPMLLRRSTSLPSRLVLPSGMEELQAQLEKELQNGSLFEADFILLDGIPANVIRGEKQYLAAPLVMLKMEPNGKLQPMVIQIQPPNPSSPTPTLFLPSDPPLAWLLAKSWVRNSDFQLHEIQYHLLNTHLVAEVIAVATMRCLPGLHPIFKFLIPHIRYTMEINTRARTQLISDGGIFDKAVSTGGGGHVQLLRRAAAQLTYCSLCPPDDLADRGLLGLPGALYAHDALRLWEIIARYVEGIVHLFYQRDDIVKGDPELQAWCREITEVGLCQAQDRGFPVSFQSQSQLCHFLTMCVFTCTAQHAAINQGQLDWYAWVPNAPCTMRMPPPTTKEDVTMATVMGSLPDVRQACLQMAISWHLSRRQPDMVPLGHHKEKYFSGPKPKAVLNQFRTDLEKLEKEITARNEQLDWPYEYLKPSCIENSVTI
#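 Purified human 12hLO at 150 nM in 25 mM Hepes, 0.01% Triton X-100, pH 7.0, preincubated 15 min at room temperature with compound. Reaction started with 40 uM arachidonic acid, 30 min at room temperature. Hydroperoxide measured by Fe-xylenol orange, 573/405 nm absorbance ratio.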
# RORgamma inh: inhibitors of mouse ROR gamma transcriptional activity; P51450; Drosophila S2 Gal4-RORgamma UAS-luciferase reporter, 20 h; Potency, µM (highest dose often 53.6 µM), usual class: inhibitors; hit rate 5.4% among 310,000; further: nearly all actives have a fitted effect of over 60% in size
#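 In this cell-based reporter format, copper sulfate (700 uM final) drives Gal4–ROR gamma fusion expression from a metallothionein promoter in Drosophila Schneider cells; compounds preincubated 1 hr, reporter read after 20 hr at ambient temperature.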
# TDP1 cell CPT: DT40-hTDP1 cell growth loss with CPT | Potency, µM (series often up to 46.2 µM), most hits filed as inhibitors | hit rate 12% among 420,000 | chicken DT40 Tdp1-/-;hTDP1 cells + 20 nM CPT, ATP luminescence, 48 h; further: nearly all actives have a fitted effect of over 55% in size
#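 Chicken DT40 Tdp1-/- cells complemented with human TDP1, 400 cells/well, exposed to compounds plus 20 nM camptothecin for at least 48 h at 37 C; viability read as ATP content by CellTiter-Glo luminescence.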
# ELG1 DNA repair: ELG1-dependent DNA repair inhibition. HEK293T ELG1-luciferase reporter, luminescence, 16 h; DNA damage induced by 5-fluorouridine. hit rate 2.3% among 330,000. Potency, µM (highest dose often 46.1 µM), usual class: inhibitors. AID 504467; further: nearly all actives have a fitted effect of over 55% in size
#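 Luminescence from the luciferase reporter, measured 30 min after ONE-Glo reagent at room temperature, was the read-out. Beforehand, 2,000 cells per well were exposed for 16 hr at 37 °C to 5-fluorouridine together with compound or vehicle.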
# Numbers stand for hits; 0 = inactive; ? = inconclusive; - = no result shown; [ ] = dose if it differs, or a comment. Sampled rows, rich in hits. Any-hit rate of the full collection: about 15%. The call rests on the fitted dose curve; in most records, active means well fitted curve in the direction sought with a large enough effect; inconclusive means small, poorly fitted or top-dose-only effect, or another doubt; inactive means no such curve, though single readings can be large; an effect the other way counts as inactive or inconclusive.
SMILES,DT40 TDP1 no CPT,VP16 counter,ALOX12 inh,RORgamma inh,TDP1 cell CPT,ELG1 DNA repair
O=C(NC(=S)NNC(=O)c1ccccc1O)c1cccs1,25.9µM,0,?,0,23.1µM,0
O=C(CCCN1C(=O)C(c2ccccc2)Oc2cccnc21)NC1CCCCC1 (stereo not given),-,-,0,-,-,-
O=C(Cc1ccc(Cl)cc1Cl)Nc1cccc(S(=O)(=O)Nc2ccccc2F)c1,23µM,?,?,?,15µM,0
c1ccc(-c2nc(-c3ccco3)cs2)nc1,16µM,0,?,?,15µM,?
O=C(c1cscn1)N1CCC2(CC1)CN(c1ccncn1)CC2CO (stereo not given),-,-,0,-,-,-
CC(C)Sc1nnc(NC(=O)CCc2ccccc2)s1,0,0,0,0,0,0
O=C(CCN1CCCCO1)NC1CCCc2nc(-c3ccccc3)ncc21 (stereo not given),-,-,0,-,-,-
O=c1c2c([N+](=O)[O-])cc([N+](=O)[O-])cc2sn1Cc1ccccc1,5.2µM,4.5µM,0.79µM,7.1µM,5.2µM,0
Cc1cc(-c2ccccc2)nc(N/N=C/c2ccccc2F)n1,?,17.8µM,0,?,?,?
COc1ccc(C2C=C(C)Nc3nc4ccccc4n32)cc1 (stereo not given),18.4µM,0,0,0,0,?
COc1ccc(Nc2c(-c3ccccn3)nc3ccc(Cl)cn23)cc1,1.6µM,-,0,-,12µM,-
O=C(Nc1ccccc1)N1CCCN(c2nc3ncccc3o2)CC1,-,-,0,-,-,-
COc1cc(OC)c(OC)cc1/C=N/NC(=O)c1ccc2nc[nH]c2c1,0,0,0,0,0,0
Cc1ccnc(NC(=O)C2CCN(S(=O)(=O)c3ccc4c(c3)CC(C)N4C(=O)C3CCC3)CC2)c1 (stereo not given),?,0,0,?,?,9.2µM
N#C/C(=C\c1ccc(OC(=O)c2ccccc2)cc1)C(=O)Nc1ccccc1C(F)(F)F,-,-,0,-,-,-
COc1cc(CNc2ccc3[nH]c(=O)[nH]c3c2)cc(Cl)c1OCc1ccccc1F,8.2µM,-,0,-,12µM,-
COc1cccc(-c2nn(-c3ccccc3)cc2C(=O)Nc2nccs2)c1,?,18µM,0,6.3µM,?,?
Cc1ccc(OCCCn2c(CO)nc3ccccc32)cc1,?,0,0,0,?,?
CCS(=O)(=O)c1cccc(C(=O)N2CCN(c3nc4c(C)ccc(Cl)c4s3)CC2)c1,?,-,0,-,16.4µM,-
COc1ccccc1N1C(=O)C(=O)N(C)C1=O,0,-,0,-,0,-
Cc1cc(=O)[nH]c(N/N=C/c2c[nH]c3ccccc23)n1,?,0,0,0,?,?
CC(C)c1cccc(NC(=O)CC2(C(=O)O)CCCCC2)c1,-,-,0,-,-,-
O=C(NCc1ccccc1Cl)c1csc([C@H]2C[C@H](O)[C@@H](CO)O2)n1,0,-,0,-,0,-
O=C(/C=C/c1ccco1)Nc1sc2c(c1C(=O)O)CCC2,0,0,?,0,0,?
COC(=O)c1[nH]c2cccc(OC)c2c1NC(=O)CCN1CCN(c2ccccc2OC)CC1,13µM,0,0,0,10µM,?
SMILES,DT40 TDP1 no CPT,VP16 counter,ALOX12 inh,RORgamma inh,TDP1 cell CPT,ELG1 DNA repair
Cc1ccc(C(=O)C2CCCCC2)cc1,-,-,0,-,-,-
CN(C)C(=O)c1cc(C(=O)c2ccc(F)cc2C(F)(F)F)c[nH]1,?,0,0,?,0,8.2µM
COc1ccc(-c2nc(CSC(C)C(=O)Nc3cc(C)ccc3C)co2)cc1 (stereo not given),-,-,0,-,-,-
O=c1oc2ccccc2cc1-c1csc(Cc2nc(-c3ccc(Cl)cc3)cs2)n1,26µM,0,0,0,?,?
COCC(=O)NC1CCC12CCN(Cc1cccc(C)c1)CC2 (stereo not given),-,-,0,-,-,-
CCc1ccccc1N(CC(=O)N1CCN(c2ccc(F)cc2)CC1)S(C)(=O)=O,23µM,0,?,0,15µM,0
CN(Cc1ccccc1)CC1CCCN(CCc2ccccc2F)C1 (stereo not given),?,0,0,0,?,0
CSc1ccc(/C=C(\NC(=O)c2ccc(C)cc2)C(=O)NN)cc1,0,0,0,0,0,18µM
N#CC1=C(N)Oc2c(ccc3cccnc23)C1c1cccnc1 (stereo not given),5.2µM,0,?,0,5.8µM,?
Cc1ccc(C(=O)Nc2ccc3oc(C)nc3c2)c(C)c1,-,-,0,-,-,-
CCCNC(=O)c1ccccc1NC(=O)c1ccc(CSc2ccccc2)cc1,21µM,0[0.365 µM],0,0,?,?
C(=N\Nc1ccccn1)/c1ccc2c(c1)OCCO2,?,?,0,13µM,0,?
NS(=O)(=O)c1ccc(NC(=O)COc2ccc(C(=O)c3ccc(F)cc3)cc2)cc1,11.6µM,0,0,0,?,?
COCCN1C(=O)C(=O)/C(=C(/O)c2ccc(C)cc2)C1c1ccc(Cl)c(Cl)c1 (stereo not given),-,-,0,-,-,-
O=C(COC(=O)c1cc(-c2ccccc2)nc2ccccc12)c1ccc(Br)cc1,?,-,0,-,?,-
O=c1c2c3c(sc2ncn1/N=C/c1ccc([N+](=O)[O-])o1)CCCC3,2.3µM,0,?,0,2.6µM,0
O=C1NCC2(CCN(C(=O)c3cn(CCC4CCCCN4)nn3)CC2)O1 (stereo not given),-,-,0,-,-,-
Cc1ccc(-c2cnc(CCC(=O)Nc3cccc(Cl)c3)o2)cc1C,-,-,0,-,-,-
COc1cc(/C=C/c2nc3ccccc3c(=O)[nH]2)ccc1O,16.4µM,-,?,-,?,-
Cc1c(C(=O)NCc2ccco2)sc2nc(-c3ccccc3)cn12,?,0,0,?,?,?
COc1ccccc1NC(=O)C1=C(C)Nc2nc(-c3cccs3)nn2C1c1cccnc1 (stereo not given),0,0,0,0,?,18.4µM
Cc1ccc(CCSc2ccc(C(C)C)cc2)cn1,26µM,?,0,?,?,0
CCOCCCNC(=O)N1CCC2(CC1)CC(N1CCOCC1)CCO2 (stereo not given),-,-,0,-,-,-
CC(=O)C1C(=O)C=C(c2cccs2)CC1c1ccccc1 (stereo not given),?,0,0,13µM,0,0
CCCN(CC1CCOC1)C(=O)c1ccc(F)cc1F (stereo not given),-,-,0,-,-,-
O=S(=O)(O)c1cccc2cccc(Nc3ccccc3)c12,0,-,39.8µM,-,0,-
